The panel holds about 83,000 compounds, 20% with a hit somewhere; the sample as a whole holds those more often.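 Results are percent growth after 48 hours of single-concentration exposure. 100 means growth as in untreated cells, lower positive values show inhibition; negative values down to -100 show cell death.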 Calls of active or inactive are those of the source. How the source made its calls: active means growth percent below 10; inactive means the rest.
How the values were obtained:
Experiment in all cases: NCI-60 one-dose screen, 48 h (100 = growth as untreated, 0 = no growth, -100 = all killed)
Conditions in all cases: 10 µM unless noted
NCI-H226 lung = system: NCI-H226 lung
NCI-H322M lung = system: NCI-H322M lung
HOP-62 NSCLC = system: HOP-62 NSCLC
NCI-H460 lung = system: NCI-H460 lung
HOP-92 NSCLC = system: HOP-92 NSCLC
NCI-H522 lung = system: NCI-H522 lung
A549/ATCC NSCLC = system: A549/ATCC NSCLC
786-0 renal = system: 786-0 renal
COLO 205 colon = system: COLO 205 colon
DU-145 prostate = system: DU-145 prostate
K-562 leukemia = system: K-562 leukemia
MALME-3M melanoma = system: MALME-3M melanoma
MDA-MB-231 breast = system: MDA-MB-231 breast
RXF 393 renal = system: RXF 393 renal
SF-268 CNS = system: SF-268 CNS
SF-295 CNS = system: SF-295 CNS
SF-539 CNS = system: SF-539 CNS
UACC-257 melanoma = system: UACC-257 melanoma
M14 melanoma = system: M14 melanoma

Measured: growth

Cn1cc(-c2csc(-c3cn(CCCCN4CCOCC4)c4ccc(F)cc34)n2)c2cccnc21
inactive: NCI-H226 lung 60.2% | NCI-H322M lung 84.3% | HOP-62 NSCLC 85.6% | NCI-H460 lung 93.5% | HOP-92 NSCLC 52.8% | NCI-H522 lung 57.2% | A549/ATCC NSCLC 75.1% | 786-0 renal 63.2% | COLO 205 colon 65.9% | DU-145 prostate 100% | MDA-MB-231 breast 35.2% | RXF 393 renal 16.3% | SF-268 CNS 63% | SF-295 CNS 50.8% | SF-539 CNS 69.7%
active: K-562 leukemia -49.7% | MALME-3M melanoma -60.3% | UACC-257 melanoma -45.1% | M14 melanoma -53.9%

O=S(=O)(c1ccc(O)cc1)c1ccccc1O
inactive: NCI-H226 lung 104% | NCI-H322M lung 111% | HOP-62 NSCLC 101% | NCI-H460 lung 105% | HOP-92 NSCLC 100% | A549/ATCC NSCLC 112% | COLO 205 colon 112% | DU-145 prostate 111% | K-562 leukemia 98% | MALME-3M melanoma 113% | MDA-MB-231 breast 98.9% | RXF 393 renal 117% | SF-268 CNS 97.3% | SF-295 CNS 112% | SF-539 CNS 103% | UACC-257 melanoma 111%

COc1ccc(C(C#N)C(C)=O)cc1 (centres undefined)
inactive: NCI-H226 lung 99.9% | NCI-H322M lung 135% | HOP-62 NSCLC 98.8% | NCI-H460 lung 102% | HOP-92 NSCLC 111% | NCI-H522 lung 82.5% | A549/ATCC NSCLC 101% | 786-0 renal 107% | COLO 205 colon 106% | DU-145 prostate 92.6% | K-562 leukemia 104% | MALME-3M melanoma 108% | MDA-MB-231 breast 116% | RXF 393 renal 111% | SF-268 CNS 88.9% | SF-295 CNS 107% | SF-539 CNS 103% | UACC-257 melanoma 93% | M14 melanoma 101%

CNC(=O)O/N=C(\SC)C(=O)N(C)C
inactive: NCI-H226 lung 110% | NCI-H322M lung 111% | HOP-62 NSCLC 105% | NCI-H460 lung 107% | HOP-92 NSCLC 76.8% | NCI-H522 lung 77.5% | A549/ATCC NSCLC 109% | 786-0 renal 105% | COLO 205 colon 105% | DU-145 prostate 117% | K-562 leukemia 89.2% | MALME-3M melanoma 117% | MDA-MB-231 breast 110% | RXF 393 renal 105% | SF-268 CNS 105% | SF-295 CNS 113% | SF-539 CNS 103% | UACC-257 melanoma 103% | M14 melanoma 102%

CN1CCN(c2ccc(Cl)cc2)CC1
inactive: NCI-H226 lung 93.8% | NCI-H322M lung 94.2% | HOP-62 NSCLC 93.1% | NCI-H460 lung 44.6% | HOP-92 NSCLC 93.7% | NCI-H522 lung 44.3% | A549/ATCC NSCLC 69.1% | 786-0 renal 104% | COLO 205 colon 89.8% | K-562 leukemia 70.3% | MALME-3M melanoma 126% | MDA-MB-231 breast 105% | RXF 393 renal 66.9% | SF-268 CNS 88.5% | SF-295 CNS 57% | SF-539 CNS 97.2% | UACC-257 melanoma 84.4% | M14 melanoma 101%
active: DU-145 prostate 6.91%

NC(N)=NC(N)=Nc1ccc(Cl)cc1
inactive: NCI-H226 lung 98.5% | NCI-H322M lung 109% | HOP-62 NSCLC 112% | NCI-H460 lung 106% | HOP-92 NSCLC 89.7% | NCI-H522 lung 93.6% | A549/ATCC NSCLC 111% | 786-0 renal 115% | COLO 205 colon 112% | DU-145 prostate 116% | K-562 leukemia 99% | MALME-3M melanoma 116% | MDA-MB-231 breast 113% | RXF 393 renal 108% | SF-268 CNS 95.4% | SF-295 CNS 98.1% | SF-539 CNS 103% | UACC-257 melanoma 111% | M14 melanoma 114%

O=C/C=C/c1ccco1
inactive: NCI-H226 lung 107% | NCI-H322M lung 111% | HOP-62 NSCLC 94.7% | NCI-H460 lung 111% | HOP-92 NSCLC 94.3% | NCI-H522 lung 92% | A549/ATCC NSCLC 85.6% | 786-0 renal 100% | COLO 205 colon 115% | DU-145 prostate 108% | K-562 leukemia 88.8% | MALME-3M melanoma 98.8% | MDA-MB-231 breast 99.4% | RXF 393 renal 119% | SF-268 CNS 102% | SF-295 CNS 99.9% | SF-539 CNS 100% | M14 melanoma 102%

CC[C@H](CC[C@@H](C)[C@H]1CC[C@H]2[C@@H]3CC[C@H]4C[C@]5(CC[C@]4(C)[C@H]3CC[C@]12C)OO[C@](C)(C(F)(F)F)O5)C(C)C
inactive: NCI-H226 lung 89.7% | NCI-H322M lung 91.5% | HOP-62 NSCLC 81.7% | NCI-H460 lung 95.1% | HOP-92 NSCLC 87.4% | NCI-H522 lung 92.8% | A549/ATCC NSCLC 95.3% | 786-0 renal 97% | COLO 205 colon 96.4% | DU-145 prostate 97.2% | K-562 leukemia 93.9% | MALME-3M melanoma 86% | MDA-MB-231 breast 94.5% | RXF 393 renal 106% | SF-268 CNS 87.4% | SF-295 CNS 94.6% | SF-539 CNS 97.8% | UACC-257 melanoma 95.3% | M14 melanoma 97.1%

CN(C)c1ccc(C=C2C(=O)NC(=O)NC2=O)cc1
inactive: NCI-H226 lung 97.6% | NCI-H322M lung 123% | HOP-62 NSCLC 110% | NCI-H460 lung 102% | HOP-92 NSCLC 86.8% | NCI-H522 lung 69.6% | A549/ATCC NSCLC 92.6% | 786-0 renal 109% | COLO 205 colon 107% | DU-145 prostate 102% | K-562 leukemia 109% | MALME-3M melanoma 96.4% | MDA-MB-231 breast 88.2% | RXF 393 renal 94% | SF-268 CNS 93.5% | SF-295 CNS 95.5% | SF-539 CNS 96.7% | M14 melanoma 86.5%
active: UACC-257 melanoma -19.7%

CC12CCC3C4CCC(=O)C=C4CCC3C1CC1CC(=O)OC12 (centres undefined)
inactive: NCI-H226 lung 93.7% | NCI-H322M lung 89.9% | HOP-62 NSCLC 88% | NCI-H460 lung 104% | HOP-92 NSCLC 92.7% | NCI-H522 lung 79% | A549/ATCC NSCLC 84.5% | 786-0 renal 107% | COLO 205 colon 105% | DU-145 prostate 112% | K-562 leukemia 95.5% | MALME-3M melanoma 103% | MDA-MB-231 breast 97.6% | RXF 393 renal 110% | SF-268 CNS 98% | SF-295 CNS 103% | SF-539 CNS 101% | UACC-257 melanoma 80.7% | M14 melanoma 104%

ClC1OC(Cl)(Cl)C(Cl)(Cl)OC1(Cl)Cl (centres undefined)
inactive: NCI-H226 lung 94.7% | HOP-62 NSCLC 104% | NCI-H460 lung 128% | NCI-H522 lung 89.4% | A549/ATCC NSCLC 102% | 786-0 renal 109% | COLO 205 colon 110% | DU-145 prostate 114% | K-562 leukemia 98.1% | MALME-3M melanoma 97.5% | MDA-MB-231 breast 105% | RXF 393 renal 110% | SF-268 CNS 108% | SF-295 CNS 109% | SF-539 CNS 91% | UACC-257 melanoma 99.5% | M14 melanoma 98.1%

CC1=CC(=Nc2ccc(N(CCCl)CCCl)cc2)C=C(C)C1=O
active: NCI-H460 lung 7.26% | HOP-92 NSCLC -30.7% | NCI-H522 lung -87.2% | DU-145 prostate -39.4% | MALME-3M melanoma 8.43% | RXF 393 renal -80.3% | SF-268 CNS -9.09% | SF-539 CNS 4.45%
inactive: NCI-H226 lung 44.5% | NCI-H322M lung 79.2% | HOP-62 NSCLC 36.5% | A549/ATCC NSCLC 38.4% | 786-0 renal 21% | COLO 205 colon 39.5% | K-562 leukemia 17.4% | MDA-MB-231 breast 40.8% | SF-295 CNS 14.9% | UACC-257 melanoma 19.3% | M14 melanoma 29.5%

O=CC1(c2ccccc2)CCN(Cc2ccccc2)CC1
inactive: NCI-H226 lung 98.2% | NCI-H322M lung 105% | HOP-62 NSCLC 112% | NCI-H460 lung 110% | HOP-92 NSCLC 97.3% | NCI-H522 lung 105% | A549/ATCC NSCLC 95.4% | 786-0 renal 108% | COLO 205 colon 109% | DU-145 prostate 106% | K-562 leukemia 105% | MALME-3M melanoma 105% | MDA-MB-231 breast 104% | RXF 393 renal 115% | SF-268 CNS 99.6% | SF-295 CNS 99% | SF-539 CNS 106% | UACC-257 melanoma 99.5% | M14 melanoma 98.8%

O=P1(N(CCCl)CCCl)NCCCO1 (centres undefined)
inactive: NCI-H226 lung 101% | NCI-H322M lung 104% | HOP-62 NSCLC 105% | NCI-H460 lung 104% | HOP-92 NSCLC 131% | NCI-H522 lung 109% | 786-0 renal 104% | COLO 205 colon 116% | DU-145 prostate 124% | K-562 leukemia 104% | MALME-3M melanoma 96.5% | MDA-MB-231 breast 107% | RXF 393 renal 110% | SF-268 CNS 117% | SF-295 CNS 107% | SF-539 CNS 110% | UACC-257 melanoma 109% | M14 melanoma 101%
